The sample as a whole holds a higher share of hits than the screen did.
FBPA Giardia inh = Giardia lamblia aldolase inhibition; purified Giardia FBPA; Potency, µM (doses to about 59.6 µM), for the others: top-dose activity, negative = inhibition, actives largely listed as inhibitors; actives 0.71% (n = 290,000); also: potency is read from the fitted curve at half-maximal effect; % is scaled to controls: 0 for no effect and ±100 for the full control effect; nearly all actives have a fitted effect of over 55% in size
Target sequence (A8B2U2 whole entry, looked up): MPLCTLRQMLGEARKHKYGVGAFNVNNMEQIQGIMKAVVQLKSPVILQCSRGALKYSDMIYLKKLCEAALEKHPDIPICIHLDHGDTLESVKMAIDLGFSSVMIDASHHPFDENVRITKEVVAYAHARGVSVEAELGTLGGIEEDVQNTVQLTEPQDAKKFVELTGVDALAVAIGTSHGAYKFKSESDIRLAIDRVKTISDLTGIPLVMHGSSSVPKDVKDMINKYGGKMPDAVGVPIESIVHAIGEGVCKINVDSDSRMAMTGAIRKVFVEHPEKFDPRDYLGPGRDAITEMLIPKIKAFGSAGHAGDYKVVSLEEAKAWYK
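Giardia FBPA (40 nM reagent) was preincubated 10 min at RT with compound (up to 57.5 uM final), then substrate plus GAPDH/TPI/NAD/arsenate coupling system with diaphorase/resazurin was added; resorufin fluorescence (525/598 nm) was read after 20 min.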
Sm TGR block = blocks Schistosoma mansoni thioredoxin glutathione reductase; actives 3% (n = 360,000); AID 485364; Potency, µM (series often up to 114 µM), without a hit: at the top dose activity change, negative = inhibition, most hits filed as inhibitors; Q962Y6; purified TGR, DTNB reduction, TNB absorbance 405 nm; also: potency is read from the fitted curve at half-maximal effect; % is scaled to controls: 0 for no effect and ±100 for the full control effect; nearly all actives have a fitted effect of over 60% in size
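Kinetic colorimetric format: TGR-catalysed, NADPH-driven DTNB reduction monitored via TNB absorbance. Enzyme dispensed at 20 nM; compound exposure 15 min at room temperature before reaction start.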
CHX counter = counter-screen for Shiga toxin inhibitors: cycloheximide protein synthesis inhibition; cell reporter, cycloheximide protein synthesis inhibition counterscreen; max response, %; actives 12% (n = 300,000); AID 2314; in the data active = max response mostly above about 13%, no sharp cut-off; inactive = mostly below about 14%; also: read at 38.3 µM for the half of the compounds with a filed dose; 0% is about no effect
LmPK inh = inhibitors of Leishmania mexicana pyruvate kinase; Q27686; purified LmPK, Kinase-Glo ATP luminescence, 1 h; Potency, µM (top dose mostly 57.5 µM), without a hit: at the top dose activity change, negative = inhibition, actives largely listed as inhibitors; actives 0.37% (n = 290,000); AID 1721; also: potency is read from the fitted curve at half-maximal effect; % is scaled to controls: 0 for no effect and ±100 for the full control effect
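0.1 nM LmPK, 0.5 mM PEP, 0.1 mM ADP; 50 mM imidazole pH 7.2, 7 mM MgCl2, 50 mM KCl; 1 h RT. Kinase-Glo luminescence readout, normalized to no-enzyme (full inhibition) and uninhibited wells.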
Shiga inhibitor = blocks Shiga toxin action in Vero cells; inhibition, % at 38.7 µM; Vero cells, Shiga toxin protein synthesis inhibition reporter; AID 2315; actives 9.2% (n = 290,000); in the data active = inhibition mostly above about 28%, no sharp cut-off; inactive = mostly below about 43%; also: 0% is about no effect
Tb PYK inh = T. brucei pyruvate kinase inhibition; actives 0.12% (n = 410,000); TbPYK enzyme, Kinase-Glo Plus ATP luminescence, 45 min; Q57TT1; Potency, µM (top dose mostly 76.8 µM), for the others: top-dose activity, negative = inhibition, hits mostly inhibitors; also: potency is read from the fitted curve at half-maximal effect; % is scaled to controls: 0 for no effect and ±100 for the full control effect; nearly all actives have a fitted effect of over 50% in size
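Activity of T. brucei pyruvate kinase was followed by Kinase-Glo Plus luminescence after the enzyme reacted 45 min at room temperature with 130 uM ADP (final) and substrate. Test compounds were added before ADP at multiple concentrations.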
* = called active by the depositor; ? = inconclusive; / = no result shown; [ ] = remark or other dose. Unless noted, calls follow the shape of the dose curve; as a rule, active = well fitted curve in the direction sought with a large enough effect; inconclusive = small, poorly fitted or top-dose-only effect, or another doubt; inactive = no such curve, though single readings can be large; an effect the other way counts as inactive or inconclusive.

SMILES	FBPA Giardia inh	Sm TGR block	CHX counter	LmPK inh	Shiga inhibitor	Tb PYK inh
Cc1ccccc1C(=O)N1CCC(C(=O)Nc2cc(C(F)(F)F)ccc2N2CCCC2)CC1	/	-9%	/	/	/	2%
CC(=O)Nc1ccccc1C(=O)OCC(=O)c1ccc2ccccc2c1	/	18%	28*	4%	76*	6%
CCC(=O)NC(c1ccc(C)cc1)c1cc(Cl)c2cccnc2c1O (centres undefined)	/	/	/	/	/	-12%
CC(=O)C1=C(OC(=O)C(C)C)c2ccccc2S(=O)(=O)N1Cc1ccccc1	/	-29%	/	/	/	4%
COc1ccc(C(=O)CCC(C)(C)[N+](=O)[O-])cc1	4%	6%	32*	-2%	31	4%
COc1ccccc1N1C(=O)CC(N(O)c2ccccc2)C1=O (centres undefined)	0%	40µM*	-1	1%	2	0%
Cc1ccc2nc(CN3CCN(S(=O)(=O)c4ccc(F)cc4)CC3)oc2c1	/	-2%	/	/	/	-6%
COc1ccc(Cl)cc1N1Cc2ccccc2C1	-15%	45µM*	-4	-6%	-3	1%
N/C(=N\OC(=O)C1CCCCC1)c1cccc(Br)c1	4%	6%	-3	-6%	-7	-11%
CCCCCCCCCCCCC/C=C\[C@@H](O)[C@H](CO)NC(C)=O	2%	/	/	/	/	/
CCC(CCC(C)C1CCC2C3CC=C4CC(OC(C)=O)CC[C@@]4(C)C3CC[C@@]12C)C(C)C (some centres undefined)	3%	/	/	/	/	/
COc1cccc(-c2csc(NC(=O)Oc3ccccc3)n2)c1	-4%	?	48*	0%	137*	7%
C=CCn1c(-c2ccccc2OC)n[nH]c1=S	-24%	?	1	-19%	-10	?
OCC1OC(n2cnc3c(=S)nc[nH]c32)CC1O (centres undefined)	/	/	/	/	/	-26%
COc1ccccc1CNc1cc(-c2ccccc2Cl)ncn1	-1%	/	/	/	/	/
O=C(c1cc(-c2ccc(O)cc2)on1)N1CCN(c2ccc(F)cc2)CC1	-3%	-18%	7	-1%	5	-4%
COc1ccc(CC(=O)NCCc2csc(-c3cccc(C)c3)n2)cc1	/	9%	/	/	/	-1%
CC1CN=C(NC(=O)c2cccc([N+](=O)[O-])c2)S1 (centres undefined)	-30%	-31%	28*	-9%	26*	1%
CC(C)Cn1c(-c2ccc(Br)o2)n[nH]c1=S	8%	2%	-2	?	-5	4µM*
CCOC(=O)c1nn(-c2ccc(F)cc2)c(=O)c2c(N)scc12	19%	6%	19*	6%	19	-25%
CCCCCc1ccc(C2=NNC(=O)CC2)cc1	6%	-9%	14*	5%	/	1%
C#CCOCCOCCOCCNc1nc(N2CCN(C(=O)CCCCCCCCCCNC(=O)[C@H](CCCCN)n3cc(CCO)nn3)CC2)nc(N2CCN(C(=O)CCCCCCCCCCNC(=O)[C@H](CCCCN)n3cc(CCO)nn3)CC2)n1	/	35µM*	/	/	/	2%
CCN(CC)CCN=Cc1c(O)n(Cc2ccccc2)c(=O)[nH]c1=O	4%	-17%	-3	3%	-2	-3%
Nc1nc(Sc2c([N+](=O)[O-])cc(C(F)(F)F)cc2[N+](=O)[O-])n[nH]1	-11%	7.9µM*	11	1%	48*	-1%
CN(CC(=O)Nc1ccccc1C(F)(F)F)C(=O)c1ccc2c(=O)n3c(nc2c1)CCC3	/	-4%	/	/	/	9%
SMILES	FBPA Giardia inh	Sm TGR block	CHX counter	LmPK inh	Shiga inhibitor	Tb PYK inh
COc1cc(SC)ccc1C(=O)Nc1ccc(S(=O)(=O)N2CCCC2)cc1	-1%	1%[11.4 µM]	1	1%	13	-13%
Cc1cccc2c1OCC/C2=N\NC(=O)COc1ccccc1Cl	3%	14%	21*	0%	63*	1%
Cc1cc(C(=O)Nc2ccc(F)cc2C)cs1	/	?	-4	-6%	31	4%
CC1CCN(S(=O)(=O)c2ccc3c(ccc(=O)n3CC(=O)Nc3ccc(C(C)C)cc3)c2)CC1	/	4%	/	/	/	-4%
COc1ccc(NS(=O)(=O)c2ccc(NC(=S)NC(=O)c3cccc(F)c3)cc2)nn1	-20%	45µM*	4	-1%	-4	5%
CCCCNC(=S)NNC(=O)c1cc(-c2ccncc2)nc2ccccc12	/	5%	19*	7%	24	17%
COc1ccc(C(Nc2ccccn2)c2c(NC(=O)c3ccco3)sc(C)c2C)cc1 (centres undefined)	0%	4%	29*	-3%	29	-1%
O=C(CSC(=S)N1CCCC1)c1ccccc1	-1%	-22%	48*	-15%	67*	1%
COc1cccc(OCCNc2cc(Cl)ccc2[N+](=O)[O-])c1	-7%	11%	42*	3%	73*	-2%
COc1cccc(-c2nc(N3CCN(C)CC3)c3ccccc3n2)c1	1%	/	/	/	/	/
O=c1c2ccccc2nc(/C=C/c2c[nH]c3ccccc23)n1CCO	-8%	2%	38*	3%	65*	9%
CC(=O)Nc1cccc(-c2csc(Nc3ccc(Cl)cn3)n2)c1	-5%	/	46*	4%	146*	-2%
Cc1nnc(NC(=O)c2ccccc2)s1	/	?	/	/	/	-7%
CCOC(=O)c1c(Nc2ccc(OC)cc2)nnc(-c2ccccc2)c1-c1ccccc1	/	4%	/	/	/	-7%
c1ccc(-c2nnc(-c3ccncc3)o2)cc1	7%	6%	40*	?	79	0%
CCOc1ccccc1NC(=O)N1CCN(S(=O)(=O)c2ccc3c(ccn3C)c2)CC1	/	5%	/	/	/	3%
CCC(C)NS(=O)(=O)c1ccc(NC(=O)c2cccs2)cc1 (centres undefined)	0%	11%	-3	2%	-2	-5%
CCOC(=O)N1CCN(Cc2nc3cc(NC(=O)C(C)C)ccc3n2C(C)C)CC1	/	1%	/	/	/	-5%
O=C(O)c1cccc(N2C(=O)/C(=C/c3ccc(SCc4ccc(Cl)cc4)o3)SC2=S)c1	?	13µM*	0	3%	20	?
CN(C)CCCNC(NC(=O)/C=C/c1ccccc1)C(Cl)(Cl)Cl (centres undefined)	3%	5%	1	-3%	-8	3%
COc1ccc(-c2cc(OC(=O)c3ccccc3)c3c(C)oc(C)c3c(=O)c2)cc1OC	/	?	/	/	/	-2%
COc1ccc(/C=C/c2ccncc2)cc1	/	-8%	40*	-10%	94*	-6%
O=C(Nc1ccccc1)Nc1ccc(C(=O)N2CCCC2)cc1	-6%	7%	19*	16µM*	45*	?
Cc1ccc(C(=O)N2c3nc(-c4ccco4)nn3C3(CCCCC3)[C@@H]3CCCC[C@@H]32)cc1	/	11µM*	/	/	/	3%
